Screening data (PubChem BioAssay)
The sample as a whole holds a higher share of hits than the screen did.
AMA1-RON2 inh: AMA1-RON2 (P. falciparum) interaction inhibition. AlphaScreen AMA1-biotinylated RON2 peptide binding. Potency, µM (series often up to 58.2 µM), without a hit: at the top dose activity change, negative = inhibition, hits mostly inhibitors. 360,000 tested, 0.2% active. AID 720542;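 also: potency is read from the fitted curve at half-maximal effect; 0% = vehicle wells and -100% = peptide control; nearly all actives have a fitted effect of over 45% in size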
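AMA1 (3D7) with his tag at 25 nM final met compounds first, then biotinylated RON2 peptide at 25 nM; detection used donor plus acceptor beads, 10 µg/mL apiece, read by AlphaScreen after 30 min at room temperature.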
Shiga toxin inh: Shiga toxin inhibition; Vero cells, Shiga toxin protein synthesis inhibition reporter; inhibition, % at 38.7 µM; 290,000 tested, 9.2% active; AID 2315; in the data active = inhibition mostly above about 28%, no sharp cut-off; inactive = mostly below about 43%; also: 0% is about no effect
AmpC inh detg: blocks E. coli AmpC beta-lactamase in detergent assay; P00811; AmpC hydrolysis of nitrocefin, absorbance 480 nm, 0.01% Triton; Potency, µM (titrated, usually from 114 µM), for inactives: at the top dose activity change, negative = inhibition, most hits filed as inhibitors; 370,000 tested, 0.041% active;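 also: potency is read from the fitted curve at half-maximal effect; 0% = no-compound wells and -100% = no-enzyme wells; nearly all actives have a fitted effect of over 25% in size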
Target sequence (P00811 whole entry, looked up): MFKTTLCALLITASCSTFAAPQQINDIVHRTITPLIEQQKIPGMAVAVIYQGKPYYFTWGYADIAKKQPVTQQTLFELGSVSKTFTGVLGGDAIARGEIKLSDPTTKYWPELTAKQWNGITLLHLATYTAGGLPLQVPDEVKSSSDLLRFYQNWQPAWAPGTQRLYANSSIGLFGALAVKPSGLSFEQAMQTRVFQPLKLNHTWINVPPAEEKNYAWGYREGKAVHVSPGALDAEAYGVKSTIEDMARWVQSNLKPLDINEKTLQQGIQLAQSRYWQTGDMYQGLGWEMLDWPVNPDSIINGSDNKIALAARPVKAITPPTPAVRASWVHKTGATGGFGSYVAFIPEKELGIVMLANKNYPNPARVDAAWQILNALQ
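AmpC (5.3 nM in the dispensed reagent) in 20 mM phosphate pH 7.0 with 0.01% (detergent screen) or 0.0001% Triton X-100 was preincubated with compounds for 15 min at room temperature. Nitrocefin was then added from an 800 uM solution, and hydrolysis was followed at 480 nm.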
SARS PLpro yeast: blocks SARS-CoV papain-like protease in a yeast assay | S. cerevisiae expressing SARS-CoV PLpro, growth rescue | Potency, µM (highest dose often 32.9 µM), without a hit: top-dose activity, positive = growth rescue, usual class: activators | 330,000 tested, 0.19% active | AID 485353; calls by dose curve; also: potency is read from the fitted curve at half-maximal effect; 0% is about no effect; nearly all actives have a fitted effect of over 55% in size
CHX counter: affects cycloheximide protein synthesis inhibition readout, counter-screen; 300,000 tested, 12% active; cell reporter, cycloheximide protein synthesis inhibition counterscreen; AID 2314; max response, %; in the data active = max response mostly above about 13%, no sharp cut-off; inactive = mostly below about 14%; also: read at 38.3 µM for the half of the compounds with a filed dose; 0% is about no effect
AmpC inh no detg: AmpC beta-lactamase inhibition without detergent; AmpC nitrocefin hydrolysis, absorbance 480 nm, 0.0001% Triton; Potency, µM (top dose mostly 57.1 µM), inactives show top-dose activity change, negative = inhibition, hits mostly inhibitors; 330,000 tested, 0.52% active; AID 485341;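 also: potency is read from the fitted curve at half-maximal effect; plate controls were no compound for no effect and no enzyme for full effect; nearly all actives have a fitted effect of over 20% in size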
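AmpC (5.3 nM in the dispensed reagent) in 20 mM phosphate pH 7.0 with 0.01% (detergent screen) or 0.0001% Triton X-100 was preincubated with compounds for 15 min at room temperature. Nitrocefin was then added from an 800 uM solution, and hydrolysis was followed at 480 nm.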
The depositor's hits bear a star; ? = inconclusive; nt = not tested or not shown; + = active, no number; [ ] = another dose, or the depositor's remark. Unless noted, calls follow the shape of the dose curve; as a rule, active = well fitted curve in the direction sought with a large enough effect; inconclusive = small, poorly fitted or top-dose-only effect, or another doubt; inactive = no such curve, though single readings can be large; an effect the other way counts as inactive or inconclusive.

SMILES | AMA1-RON2 inh | Shiga toxin inh | AmpC inh detg | SARS PLpro yeast | CHX counter | AmpC inh no detg
CCOc1ccccc1NC(=O)N1CCCN(c2ncccc2C#N)CC1 | 7% | -12 | -13% | 1% | -4 | -3%
CCOc1ccc(N2C(=O)c3ccccc3NC2(C)CC)cc1 (stereo not given) | -9% | nt | 6% | -2% | nt | -24%
CC(C)=NNc1nc(-c2ccccc2)cs1 | 22% | 66 | -12% | -37% | 22* | -3%
COc1ccc(Br)cc1S(=O)(=O)Nc1cccc(C)n1 | 23% | -14 | -3% | 0% | -3 | -12%
COc1cc(C(C#N)N2CCC(c3ccccc3)=N2)ccc1O (stereo not given) | 2% | 91* | 9% | -1% | 25* | -21%
Cc1ccc(-c2nsc(SCC(=O)Nc3ccc4c(c3)OCO4)n2)cc1 | 5% | 24* | ? | -10% | 18* | -42%
O=C1NC2(CCCC2)Oc2ccccc21 | 7% | 19 | -6% | 0% | 1 | -9%
CC1(C(=O)NS(=O)(=O)c2ccccc2)CCN1C(=O)Cc1ccc(Cl)cc1Cl (stereo not given) | 11% | nt | nt | nt | nt | nt
NNC(=O)c1ccc(O)cc1 | 24% | nt | 9% | 13% | nt | -16%
Cc1ccccc1C1NC(c2ccccc2C)C([N+](=O)[O-])C(C)(C)C1[N+](=O)[O-] (stereo not given) | -5% | 3 | -2% | 0% | 1 | -1%
CCCS(=O)(=O)N1CCC(C(=O)NCCCN2CCC(Cc3ccccc3)CC2)CC1 | 2% | 24 | ? | -4% | 6 | 11%
N#Cc1ccsc1NC(=O)COC(=O)c1cc(Br)ccc1O | -13% | 84* | 5% | -2% | 45* | -50%
CC(=O)O[C@H]1C(=O)[C@@]2(C)[C@H]([C@H](OC(=O)c3ccccc3)[C@]3(O)C[C@H](OC(=O)[C@H](O)C(NC(=O)c4ccccc4)c4ccccc4)C(C)=C1C3(C)C)[C@]1(OC(C)=O)CO[C@@H]1C[C@@H]2O (stereo not given in full) | -5% | 1 | -7% | 0% | 2 | 211%
Cc1cccc(N(C)C(=O)c2cnn(-c3ccccc3)c2C)c1 | 3% | 40* | -3% | -3% | 24* | 1%
S=C(c1ccc(-c2ccccc2Cl)o1)N1CCCCC1 | ? | 62* | ? | -5% | 48* | -42%
O=C(Nc1ccc(Cl)cc1)N1CC2CC(C1)c1cccc(=O)n1C2 (stereo not given) | -1% | 33 | 2% | -1% | 28* | -17%
CC(=O)Nc1ccc(NC(=O)CSc2nc3nc(-c4cccs4)cc(C(F)(F)F)c3c(=O)[nH]2)cc1 | 4% | -6 | -2% | -1% | 6 | -29%
COc1cccc(-c2cc(C(=O)Nc3cccnc3Cl)no2)c1 | 9% | 10 | ? | -1% | 10 | -23%
CSc1ncccc1C(=O)Nc1ccc(OC(F)(F)F)cc1 | 31% | 15 | -7% | -2% | 13* | -11%[11.4 µM]
CCOCCn1c(COc2ccc(C)cc2)nc2ccccc21 | -1% | 40* | ? | 4% | 37* | -12%
O=C1CSC(c2cccc(F)c2)N1c1c(F)cccc1F (stereo not given) | -1% | -6 | -4% | 1% | 2 | -9%
CCn1cc([N+](=O)[O-])c(C(=O)Nc2c(C)nn(Cc3cccc(F)c3)c2C)n1 | 12% | -2 | 1% | 13% | -5 | -35%
COc1ccc(NC(=O)CCN2C(=O)c3cccc([N+](=O)[O-])c3C2=O)cc1 | 12% | 9 | -9% | 0% | -2 | -11%
O=C(NCc1ccc2c(c1)OCO2)c1ccc(Br)o1 | -4% | 39 | -7% | 0% | 9 | -14%
CCCCn1c(SCC(=O)c2ccc3c(c2)OCCO3)nnc1-c1ccco1 | -25% | 15 | 1% | -8% | -2 | 102%
CCN(CC)c1ccc(/C=C/C(=O)c2cccnc2)cc1 | 8% | -4 | 4% | 2% | -4 | -24%
O=c1[nH]cccc1-c1nc2ccccc2[nH]1 | -3% | 55* | 0% | -1% | 21* | -15%
c1ccc(-c2[nH]c(-c3ccccc3)[n+](CC3CO3)c2-c2ccccc2)cc1 (stereo not given) | ? | 28 | -8% | -33% | 50* | -5%
COC(=O)c1ccc(NC(=O)CCCC(=O)OCC(=O)c2ccc(Cl)cc2)cc1 | nt | nt | 10% | nt | nt | nt
